Assay outcomes (PubChem BioAssay)
Most compounds without a hit are left out; they make up all but 4.3% or so of the library.
rCAG RNA binder = binds r(CAG) RNA repeats | inhibition, % at 3 µM | r(CAG) RNA repeat, TO-PRO-1 dye displacement fluorescence | 370,000 tested, 1.3% active | AID 651821;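 active = inhibition above the plate cutoff, the mean of all test compounds on that plate plus 3 SD, cut at about 35% in these data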;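 note: higher means more dye released from RNA so lower well fluorescence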
FAS TE block = blocks the thioesterase domain of human fatty acid synthase | recombinant FAS-TE, OMFH fluorogenic substrate, fluorescence endpoint | inhibition, % at 15 µM | P49327 | 360,000 tested, 0.67% active;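 active = compounds whose normalised, plate-corrected inhibition of enzyme fluorescence in the single-dose primary screen is 50% or more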
Target sequence (P49327 whole entry, looked up, the tested form may be a part): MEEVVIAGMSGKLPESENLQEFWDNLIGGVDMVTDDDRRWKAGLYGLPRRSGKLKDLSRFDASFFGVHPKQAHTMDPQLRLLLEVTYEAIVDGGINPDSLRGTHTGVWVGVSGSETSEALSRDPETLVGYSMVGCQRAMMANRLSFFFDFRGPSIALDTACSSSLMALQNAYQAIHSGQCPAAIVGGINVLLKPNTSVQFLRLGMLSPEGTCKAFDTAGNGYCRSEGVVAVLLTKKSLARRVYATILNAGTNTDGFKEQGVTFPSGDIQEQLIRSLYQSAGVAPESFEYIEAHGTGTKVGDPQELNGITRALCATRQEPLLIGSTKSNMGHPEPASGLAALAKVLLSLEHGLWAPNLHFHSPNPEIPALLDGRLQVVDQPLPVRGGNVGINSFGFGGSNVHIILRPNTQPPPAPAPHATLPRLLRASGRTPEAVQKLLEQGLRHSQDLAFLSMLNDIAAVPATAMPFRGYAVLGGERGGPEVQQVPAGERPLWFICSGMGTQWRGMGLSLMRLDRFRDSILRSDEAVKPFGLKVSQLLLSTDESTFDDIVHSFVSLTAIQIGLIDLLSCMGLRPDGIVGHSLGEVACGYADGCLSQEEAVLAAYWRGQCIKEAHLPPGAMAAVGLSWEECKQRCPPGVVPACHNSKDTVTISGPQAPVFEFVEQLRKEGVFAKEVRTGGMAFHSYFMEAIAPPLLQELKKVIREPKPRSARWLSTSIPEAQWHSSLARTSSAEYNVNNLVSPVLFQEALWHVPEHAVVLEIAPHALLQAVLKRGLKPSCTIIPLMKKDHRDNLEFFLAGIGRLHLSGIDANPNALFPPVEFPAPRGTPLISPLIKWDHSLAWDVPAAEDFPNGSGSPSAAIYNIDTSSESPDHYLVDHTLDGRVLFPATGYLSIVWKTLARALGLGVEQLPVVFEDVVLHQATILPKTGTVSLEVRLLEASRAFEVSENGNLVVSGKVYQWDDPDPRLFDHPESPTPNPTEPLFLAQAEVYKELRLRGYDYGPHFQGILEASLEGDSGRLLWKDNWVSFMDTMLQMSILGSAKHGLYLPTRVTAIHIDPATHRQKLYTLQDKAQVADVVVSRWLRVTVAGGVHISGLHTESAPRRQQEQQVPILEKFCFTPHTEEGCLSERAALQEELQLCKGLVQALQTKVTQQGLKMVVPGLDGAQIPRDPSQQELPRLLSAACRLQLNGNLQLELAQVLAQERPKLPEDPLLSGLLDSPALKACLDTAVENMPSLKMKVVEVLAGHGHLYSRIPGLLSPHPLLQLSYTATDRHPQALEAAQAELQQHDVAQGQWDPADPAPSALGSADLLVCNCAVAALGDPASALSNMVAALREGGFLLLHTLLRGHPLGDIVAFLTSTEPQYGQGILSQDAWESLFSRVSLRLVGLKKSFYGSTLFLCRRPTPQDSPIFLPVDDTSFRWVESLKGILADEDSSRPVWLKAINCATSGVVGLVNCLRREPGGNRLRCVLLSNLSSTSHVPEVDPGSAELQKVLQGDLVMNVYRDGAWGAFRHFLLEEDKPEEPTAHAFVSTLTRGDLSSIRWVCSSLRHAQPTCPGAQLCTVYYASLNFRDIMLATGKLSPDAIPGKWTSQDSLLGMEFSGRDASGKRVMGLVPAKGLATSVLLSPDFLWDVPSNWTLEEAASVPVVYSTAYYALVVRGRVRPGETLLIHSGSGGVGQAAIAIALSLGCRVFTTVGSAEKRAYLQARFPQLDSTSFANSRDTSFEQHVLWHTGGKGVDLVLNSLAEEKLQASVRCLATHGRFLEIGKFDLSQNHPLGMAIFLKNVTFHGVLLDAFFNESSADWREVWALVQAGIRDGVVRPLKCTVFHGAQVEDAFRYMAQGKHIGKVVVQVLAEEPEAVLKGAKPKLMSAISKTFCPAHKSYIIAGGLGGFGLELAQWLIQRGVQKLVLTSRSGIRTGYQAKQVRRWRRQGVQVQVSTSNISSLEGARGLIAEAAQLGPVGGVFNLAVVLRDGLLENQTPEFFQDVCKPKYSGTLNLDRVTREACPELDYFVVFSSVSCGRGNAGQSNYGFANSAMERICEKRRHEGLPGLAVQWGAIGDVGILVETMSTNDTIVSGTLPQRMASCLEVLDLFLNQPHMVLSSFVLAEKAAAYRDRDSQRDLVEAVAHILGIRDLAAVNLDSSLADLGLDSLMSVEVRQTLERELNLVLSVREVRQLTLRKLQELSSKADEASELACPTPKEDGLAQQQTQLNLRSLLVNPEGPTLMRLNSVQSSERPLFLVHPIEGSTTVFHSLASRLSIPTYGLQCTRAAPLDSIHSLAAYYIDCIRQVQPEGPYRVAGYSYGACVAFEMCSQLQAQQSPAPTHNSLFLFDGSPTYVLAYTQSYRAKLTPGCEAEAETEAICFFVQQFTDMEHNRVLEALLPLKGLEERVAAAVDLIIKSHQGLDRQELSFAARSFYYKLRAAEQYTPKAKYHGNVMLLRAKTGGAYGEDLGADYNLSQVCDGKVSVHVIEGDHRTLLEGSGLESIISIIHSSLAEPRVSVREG
NadD inh = inhibitors of Staphylococcus aureus NadD. purified NadD enzyme, colorimetric absorbance read-out. inhibition, % at 20 µM. 360,000 tested, 0.78% active. AID 602399; in the data active = inhibition above about 26%
NR3A LBD binder = NR3A (human) ligand-binding domain modulation; NR3A LBD differential scanning fluorimetry, Tm shift; 0% = protein alone, 100% = glycine-bound protein; Tm shift relative to glycine control, % at 25 µM; 340,000 tested, 2.5% active; AID 1259313;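 active = melting temperature shift of at least 10% of the positive control shift, at one fixed dose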
Each line names hits and unclear results; the compound was inactive in the other large screens.

CCOc1ccc(/C=C/C(=O)Nc2cccc(C(C)=O)c2)cc1	NR3A LBD binder 29
COC(=O)[C@]12C[C@H](CC(=O)NCC34CC5CC(CC(C5)C3)C4)C(=O)N(Cc3ccc4c(c3)OCO4)C1=C[C@H](COCc1ccccc1)O[C@@H]2C	none (no result: FAS TE block, NadD inh, NR3A LBD binder)
Cc1ccsc1/C=N/Nc1nc2ccccc2s1	NR3A LBD binder 24
Nn1c(SCc2cccc3ccccc23)nnc1-c1cc(-c2ccc(Cl)cc2)n[nH]1	none (no result: FAS TE block, NadD inh, NR3A LBD binder)
COc1cc2c(cc1OC)/C(=C/C(=O)N1CCOCC1)NC(C)(C)C2	NR3A LBD binder 10.8 (no result: FAS TE block, NadD inh)
CCOC(=O)[C@@]12CCCC=C1N(CCc1ccc(Cl)cc1)C(=O)[C@H]2CC(=O)NCc1ccc(OC)c(OC)c1	none (no result: FAS TE block, NadD inh, NR3A LBD binder)
COCc1cc(N2CCNC[C@@H]2C)ccc1N1C[C@@H](C)O[C@@H](C)C1	none (no result: FAS TE block, NadD inh, NR3A LBD binder)
CC1=NN2C(=N)/C(=C\c3cc(C)n(-c4ccc(C)cc4)c3C)C(=O)N=C2S1	NR3A LBD binder 22
O=C1CC(N(CCc2ccccc2)C(=S)Nc2ccccc2)C(=O)N1c1ccc(Br)cc1 (centres undefined)	NR3A LBD binder 29
Cc1cc(S(=O)(=O)N2CCOCC2)ccc1OCC(=O)Nc1ccc(F)c(Cl)c1	NR3A LBD binder 44
O=C1/C(=C/c2ccc(O)c(O)c2)Oc2cc(O)ccc21	NR3A LBD binder 15.1
O=C(/C=C/c1ccc(Cl)cc1Cl)c1ccc[nH]1	none
CCCC1CCC2(CCC(=O)N2CCO)CC1 (centres undefined)	none (no result: FAS TE block, NadD inh, NR3A LBD binder)
CCCCN(C)C(=O)CSc1nc(NCc2ccc(OC)cc2)c2ccccc2n1	none
COc1cccc(NC(=O)COC(=O)c2c3c(nc4ccccc24)CCC(C)C3)c1 (centres undefined)	NR3A LBD binder 19
COC(=O)c1cc2c(c3c4cc(OC)ccc4n(S(=O)(=O)c4ccc(OC)cc4)c13)C(=O)N(Cc1ccccc1OC)C2	none (no result: FAS TE block, NadD inh, NR3A LBD binder)
Cn1cccc1C(=O)N1CCN(S(=O)(=O)c2ccc([N+](=O)[O-])cc2)CC1	none (no result: FAS TE block, NadD inh, NR3A LBD binder)
Cc1[nH]cnc1/C=N\NC(=O)c1cccc(S(=O)(=O)N(C)C)c1	none (no result: FAS TE block, NadD inh, NR3A LBD binder)
CCOc1ccc(NC(=O)c2cccc(-n3cnnn3)c2)cc1	none
COC(=O)[C@H](CC(C)C)N(CCCc1cn(Cc2ccc(C)cc2)nn1)S(=O)(=O)c1ccccc1Br	none (no result: FAS TE block, NadD inh, NR3A LBD binder)
O=C(NN=C1CCCCCC1)c1cc2ccccc2cc1O	none
C[C@@H]1COc2cccc(N3CCSCC3)c2S(=O)(=O)N1C	none (no result: FAS TE block, NadD inh, NR3A LBD binder)
C[C@H](O)[C@@H]1CN2CCc3ccc(-c4ccc5c(c4)OCO5)cc3[C@@H]2C[C@@H]1N(C)Cc1cc(Cl)cc(Cl)c1	none (no result: FAS TE block, NadD inh, NR3A LBD binder)
Cc1ccc(C2=CCN(C)C(=O)N2c2ccc(Br)cc2)cc1	none (no result: FAS TE block, NadD inh, NR3A LBD binder)
COc1cccc(-c2ccc(NC(=O)C3CCCN(Cc4ccccn4)C3)cc2)c1 (centres undefined)	none (no result: NR3A LBD binder)
Cc1ccc(-n2c(SCC(=O)c3ccccc3Cl)nnc2-c2cnccn2)cc1	none (no result: FAS TE block, NadD inh, NR3A LBD binder)
CCOC(=O)[C@]12CCCCC/C=C\1N(CCc1ccc(Cl)cc1)C(=O)[C@H]2CC(=O)N1CCN(C(=O)C2CC2)CC1	none (no result: FAS TE block, NadD inh, NR3A LBD binder)
CC(=O)n1cc(/C=N/NC(=O)c2ccccc2O)c2ccccc21	NR3A LBD binder 32
CC(C)CNc1cccc2c1S(=O)(=O)N[C@@H](Cc1ccccc1)CO2	none (no result: FAS TE block, NadD inh, NR3A LBD binder)
COc1ccc(OC)c(NC(=O)C23CCC(C)(C(=O)C2)C3(C)C)c1 (centres undefined)	NR3A LBD binder 11
Cc1ccc2nc(-c3ccc(NC(=O)C(C)Sc4nncs4)cc3)sc2c1 (centres undefined)	NR3A LBD binder 14
CCOc1ccc(C2CC=C(C(=O)O)CN2S(=O)(=O)c2ccc(C)cc2)cc1 (centres undefined)	none (no result: FAS TE block, NadD inh, NR3A LBD binder)
Nc1ccc(S(=O)(=O)Nc2nc(-c3ccccc3)cc(-c3ccccc3)n2)cc1	none
Cc1ccccc1N1CCN(C2CCCN(C(=O)c3ccc(Cl)s3)C2)CC1 (centres undefined)	NR3A LBD binder 11.1
COC(=O)CN1C(=S)N(c2ccc(Cl)cc2)C(=O)C1CC(=O)Nc1ccc(F)cc1 (centres undefined)	NR3A LBD binder 27
O=C(Nc1ccc(Cl)cn1)c1ccc(-c2cc(Cl)ccc2Cl)o1	NR3A LBD binder 16
CC(Oc1ccc(Br)cc1)c1nc2c3ccccc3nc(=S)n2[nH]1 (centres undefined)	rCAG RNA binder 36.0
COc1cc2c(cc1NC(=O)C(C)N1CCN(S(=O)(=O)c3ccc(C)c(C)c3)CC1)oc1ccccc12 (centres undefined)	none
COc1cc(SC)ccc1C(=O)Nc1ccc2c(c1)OCCO2	NR3A LBD binder 14
OC(c1ccccc1)(c1ccccc1)C1CCN(CCCNc2cccc(Br)c2)CC1	none (no result: FAS TE block, NadD inh, NR3A LBD binder)
CC(C)NS(=O)(=O)c1ccc(NC(=S)NC(=O)c2cccc([N+](=O)[O-])c2)cc1	NR3A LBD binder 13
Cc1ccc(C#N)c(SCc2ccccc2F)n1	none
O=C1NN(c2ccc(F)c(Cl)c2)C(=O)/C1=C\c1cccc(OC(=O)c2cccs2)c1	rCAG RNA binder 89.8, NadD inh 30.0, NR3A LBD binder 24.3
COc1cc(C(=O)Nc2ccc(O)cc2)ccc1OC(C)=O	NR3A LBD binder 32
O=[N+]([O-])c1ccc(/C=N/NC(=S)Nc2ccccc2)o1	none
O=C(Nc1cc(-c2ccccc2)[nH]n1)c1ccccc1F	NR3A LBD binder 24.3
CN(CC#Cc1ccccc1)C(N)=NC(=O)/C=C/c1ccccc1	none (no result: FAS TE block, NadD inh, NR3A LBD binder)
CCOC(=O)c1cc(-c2ccc(/C=C3/C(=O)NC(=O)C(C#N)=C3C)o2)ccc1Cl	NadD inh 38.6
CCCCCCCCCCCCN1CCSCCS1(=O)=O	none (no result: FAS TE block, NadD inh, NR3A LBD binder)
Cc1oc(/C=N/NS(=O)(=O)c2ccccc2)cc1Br	none
C=CCN1C(=O)[C@H](CC(=O)NCCC(C)C)[C@@]2(C(=O)OCC)CCCC=C12	none (no result: FAS TE block, NadD inh, NR3A LBD binder)
COC(=O)[C@]1(CNC(=O)C(F)(F)F)CC(=O)N(C)[C@@H]1c1ccccc1	none (no result: FAS TE block, NadD inh, NR3A LBD binder)
COc1ccccc1-c1ccc(OCCCN2CCC(C(O)(c3ccccc3)c3ccccc3)CC2)cc1	none (no result: FAS TE block, NadD inh, NR3A LBD binder)
C/C(=N\OC(=O)Nc1ccc(Cl)cc1)c1ccc(F)c(F)c1	NR3A LBD binder 36.1
N=C1/C(=C\c2coc3ccccc3c2=O)C(=O)N=C2SC=CN12	none
CCOC(=O)[C@@]12CN(C(=O)OC(C)(C)C)CC=C1N(Cc1ccc(OC)cc1)C(=O)[C@H]2CC(=O)N1CCN(C(=O)C2CC2)CC1	none (no result: FAS TE block, NadD inh, NR3A LBD binder)
CC(=O)N1C[C@@H](c2c[nH]c3ccccc23)C=C[C@H]1C(=O)NS(=O)(=O)c1ccc(C)cc1	none (no result: FAS TE block, NadD inh, NR3A LBD binder)
COc1cccc(-c2csc(NC(=O)C3CC3)n2)c1	NR3A LBD binder 20
CCOc1cc(/C=C(\C#N)C(=O)Nc2cccc(C(=O)O)c2)cc(Br)c1OC(=O)c1ccc(OC)cc1	FAS TE block 84
Cc1ccc(S(=O)(=O)N2CCN(Cc3nc4sc5c(c4c(=O)[nH]3)CCCC5)CC2)cc1	none
COc1ccc(-c2noc(N3CCCC(C(=O)Nc4ccccc4F)C3)n2)cc1 (centres undefined)	NR3A LBD binder 13
O=C(NCc1ccccc1)C(c1ccc(C(F)(F)F)cc1)n1c(=O)c(-c2ccco2)nc2ccccc21 (centres undefined)	rCAG RNA binder 36 (no result: FAS TE block, NadD inh, NR3A LBD binder)
COc1ccccc1/C=C1/C(=O)N(c2ccccc2)N=C1C	none (no result: NR3A LBD binder)
O=C(/C=C/c1c[nH]c2ccccc12)c1ccccc1	NR3A LBD binder 23.8
CC1=NN(c2ccccc2)C(=O)/C1=C\c1ccc(Oc2ccc([N+](=O)[O-])cc2[N+](=O)[O-])cc1	NadD inh 30
